Screening data as filed in PubChem BioAssay.
GLP1R inv ag = inverse agonists of human GLP-1 receptor; HEK293 GLP-1R CRE-luciferase, luminescence, 24 h; GLP-1R form is constitutively active; Potency, µM (titrated, usually from 38.3 µM), usual class: inhibitors; 410,000 tested, 1.6% active; further: nearly all actives have a fitted effect of over 55% in size
Target sequence (P43220 whole entry, looked up): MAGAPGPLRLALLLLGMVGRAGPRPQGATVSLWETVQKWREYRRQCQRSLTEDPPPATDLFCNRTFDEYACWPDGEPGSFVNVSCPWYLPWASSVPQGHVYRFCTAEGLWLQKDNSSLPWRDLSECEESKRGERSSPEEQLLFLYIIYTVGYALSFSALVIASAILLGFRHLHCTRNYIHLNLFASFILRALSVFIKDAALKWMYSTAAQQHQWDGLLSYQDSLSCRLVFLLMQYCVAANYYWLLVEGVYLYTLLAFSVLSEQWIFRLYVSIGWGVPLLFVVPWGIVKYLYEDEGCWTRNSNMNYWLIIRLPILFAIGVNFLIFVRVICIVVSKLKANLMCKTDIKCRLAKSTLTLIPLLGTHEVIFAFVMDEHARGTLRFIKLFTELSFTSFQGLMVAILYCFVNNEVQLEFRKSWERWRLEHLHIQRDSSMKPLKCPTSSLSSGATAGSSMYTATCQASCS
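Readout was luciferase luminescence, measured 12 min after detection reagent at room temperature. Beforehand, GLP-1R reporter HEK293 cells had sat 12 h, then received compounds for 24 hr at 37 deg C.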
GLP1R cytotox = cytotoxicity in counter-screen for GLP-1R inverse agonists; Potency, µM (titrated, usually from 38.3 µM), usual class: inhibitors; 410,000 tested, 0.13% active; HEK293 cAMP-luciferase reporter cells, luminescence, 24 h;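 further: loss of luciferase light is scored as toxicity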
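Step one: seed cells (200 cells/uL, DMEM with 10% Nu serum, 1% pen-strep). Step two: 12-hour incubation at 37 deg C. Step three: pin 23 nL compound, incubate 24 hr. Step four: add luciferase reagent, read luminescence 12 min later.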
TrxR1 inh = inhibitors of rat thioredoxin reductase 1; Potency, µM (series often up to 114 µM), hits mostly inhibitors; O89049; 390,000 tested, 1% active; recombinant rTrxR1, NADPH fluorescence consumption, selenite substrate; further: nearly all actives have a fitted effect of over 65% in size
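Rat TrxR1 (90 nM in the dispensed reagent) was pre-reduced with 400 uM NADPH for 5 min at room temperature, then incubated with compound for 15 min. After 400 uM selenite was added, NADPH fluorescence (Ex 340/Em 450 nm) was followed for 8 min.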
TrxR1 substrate = substrates of rat thioredoxin reductase 1 | Potency, µM (doses to about 114 µM) | purified TrxR1 substrate turnover, NADPH consumption readout | 390,000 tested, 0.01% active | O89049; further: nearly all actives have a fitted effect of over 50% in size
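Rat TrxR1, dispensed at 90 nM, was prereduced with 400 uM NADPH (final) for 5 min at ~22 deg C, then incubated with compound 15 min before 400 uM selenite. A first-read NADPH fluorescence drop versus no-compound background flagged substrates.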
IDH1 R132H inh = inhibitors of human mutant IDH1 R132H; AID 602179; O75874; 390,000 tested, 0.093% active; Potency, µM (highest dose often 76.6 µM), actives largely listed as inhibitors; IDH1-R132H enzyme, NADPH consumption, diaphorase/resazurin fluorescence; further: nearly all actives have a fitted effect of over 65% in size
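IDH1-R132H (0.5 ug/mL) preincubated 30 min with compound, then NADPH (0.016 mM) and alpha-KG (2 mM) added; 80 min at RT, pH 7.5. Remaining NADPH coupled via diaphorase/resazurin to fluorescence (540/590 nm); concentration-response curves normalized to no-enzyme control.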
GLP1R ag = GLP-1 receptor (human) agonism. Potency, µM (top dose mostly 45.6 µM), usual class: activators. 380,000 tested, 0.007% active. HEK293 GLP-1R CRE-luciferase, luminescence, 4-6 h; cells express a hypersensitive GLP-1R form. P43220
IDH1 autofl = interferes with resorufin fluorescence in IDH1 counter-screen | shares compounds with IDH1 R132H inh | inhibition of signal, % at 51.2 µM | 750 tested, under 10 active | Resorufin detection reagent fluorescence interference, cell-free
IDH1 WT = selectivity of mutant IDH1 inhibitors: human wild-type IDH1. 750 tested, 9% active. Potency, µM (doses to about 115 µM), hits mostly inhibitors. WT IDH1 enzyme, NADPH diaphorase/resazurin fluorescence. shares compounds with IDH1 R132H inh; further: nearly all actives have a fitted effect of over 55% in size
mIDH1 confirm = mutant IDH1 (human) inhibition, confirmed; shares compounds with IDH1 R132H inh; IDH1 R132H enzyme, NADPH diaphorase/resazurin fluorescence; Potency, µM (series often up to 76.6 µM), most hits filed as inhibitors; 750 tested, 83% active; further: nearly all actives have a fitted effect of over 50% in size
Hits are given with their value; - = inactive; ? = inconclusive; . = no result shown; [ ] = another dose, or the depositor's remark. Compounds with a hit are over-represented: about 2.7% of the library has one in this group of screens. The call rests on the fitted dose curve; in most records, active means well fitted curve in the direction sought with a large enough effect; inconclusive means small, poorly fitted or top-dose-only effect, or another doubt; inactive means no such curve, though single readings can be large; an effect the other way counts as inactive or inconclusive.

SMILES	GLP1R inv ag	GLP1R cytotox	TrxR1 inh	TrxR1 substrate	IDH1 R132H inh	GLP1R ag	IDH1 autofl	IDH1 WT	mIDH1 confirm
N#CC1C(=O)NC(c2ccccc2)=CC1c1ccccc1 (stereo unspecified)	-	-	-[2.29 µM]	-	52µM	-	-	-	45µM
COc1ccc(NC2=C(c3ccccc3)C(=O)c3ccccc32)cc1Cl	-	-	-	-	?	.	-	-	7.1µM
CC(=O)NC(CCC(N)=O)C(=O)O (stereo unspecified)	.	.	.	.	.	-	.	.	.
O=C(CN1C(=O)COc2ccc(S(=O)(=O)N3CCCCCC3)cc21)Nc1cccc(Cl)c1	?	-	-	-	?	.	-	-	?
Cc1ccc2nc(-c3ccc(N4CCOCC4)cc3)c(Nc3ccccc3C)n2c1	?	-	-	-	-	.	.	.	.
COc1ccc(CN(CCC(c2ccc(F)cc2)C2CCOC(C)(C)C2)C(=O)c2ccco2)cc1 (stereo unspecified)	?	?	-	-	?	-	-	-	?
Cc1ccc(C(NC(=O)C(C)C)c2cc([N+](=O)[O-])c3cccnc3c2O)cc1 (stereo unspecified)	?	?	-	-	?	-	-	?	28µM
Cc1cc(NS(=O)(=O)c2ccc(NS(=O)(=O)c3ccc(CC(C)C)cc3)cc2)nc(C)n1	-	-	-	-	18µM	-	-	-	16µM
COc1ccc(-c2oc(NC(=O)CCl)c(C#N)c2-c2ccc(OC)cc2)cc1	2.2µM	?	-	-[11.4 µM]	29µM	-	-	79µM	8.9µM
COc1ccc(N(CC(C)C)S(=O)(=O)c2nnc(NC(=O)c3cccs3)s2)cc1	-	-	-	-	-	.	.	.	.
CCOC(=O)C1=CN(Cc2ccco2)S(=O)(=O)N(C)C1c1ccc(C(F)(F)F)cc1 (stereo unspecified)	?	-	?	-	-	-	.	.	.
CN1CCN(NC(=O)c2cc(-c3ccc(Cl)s3)nc3ccccc23)CC1	?	-	-	-	?	-	-	-	-
COc1ccc(-c2nn3c(-c4cc(-c5ccccc5)n[nH]4)nnc3s2)cc1	.	.	-[0.0914 µM]	-[0.0914 µM]	.	.	.	.	.
COc1cc2cc(-c3ccc(O)cc3O)nc(C)c2cc1OC	-	-	-	-	?	-	-	-	28µM
CCC1([N+](=O)[O-])COC(C=Cc2ccccc2)OC1 (stereo unspecified)	?	-	-	-	-	-	.	.	.
COc1ccc(-n2nc(C(=O)Nc3ccc(C(C)=O)cc3)nc2-c2ccccc2)cc1	?	-	-	-	-	.	.	.	.
Cc1ccc(C(=O)c2coc3c2C(=O)C(=O)c2ccccc2-3)cc1	-	?	-	-	-	-	.	.	.
Clc1ccc(-c2cc3ccccc3nc2N2CCCC2)cc1	?	-	-	-	-	-	.	.	.
c1ccc(-c2cc(-c3nnc4n3N=C(c3ccc5ccccc5c3)CS4)[nH]n2)cc1	-	?	-	-	12µM	?	-	-	7.1µM
Cc1ccc(O)c(C(CC(=O)NCC2(c3ccccc3)CCCC2)c2ccccc2)c1 (stereo unspecified)	?	?	-	-	.	.	.	.	.
Fc1cccc(Cn2cc(C(=S)N3CCOCC3)c3ccccc32)c1	?	-	-	-	-	-	.	.	.
COC(=O)c1c(NC(=O)COC(=O)c2ccc(O)cc2)sc2c1CCCCC2	-	-	-	-	?	-	-	-	-
